Test results from PubChem BioAssay (EPA / NIEHS).
Values joined by “and” are separate entries in the source; they are usually repeats but may differ in a detail not shown here. Equal values may be shown once. Inconclusive results are not listed. Where a structure was tested more than once in an assay, its records may differ in their call. Active and inactive are the calls of the source. The calls were made as follows, unless noted: active = hit-call score of the fitted dose curve at least 0.9, where 1 is the maximum; inactive = score below 0.9.

How the values were obtained:
[1] = CCTE_Deisenroth_AIME_384WELL_CTox_Inactive: Cytotoxicity Assessment (CTOX) in CCTE's 384-well Estrogen Receptor Transactivation Assay without AIME metabolic competence (metabolism negative), Deisenroth Lab (AID 2284039; active = hit-call score of the fitted dose curve at least 0.9, where 1 is the maximum;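 also: cell viability via live-cell protease substrate cleaved to fluorescent probe; cells exposed 24 h to medium preincubated 2 h with alginate-water beads without S9; loss of fluorescence signal means loss of viability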)
Method in brief: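 Fluorescent protease-substrate viability readout after 24 h exposure of VM7Luc4E2 cells to conditioned medium. Chemicals (0.002–200 uM) first sat 2 h over alginate-water beads, no S9. Data fitted bidirectionally, loss of signal meaning viability loss.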

[2] = target: Estrogen receptor (Homo sapiens) (UniProt P03372); assay: CCTE_Deisenroth_AIME_384WELL_LUC_Shift: CCTE's 384-well Estrogen Receptor Transactivation Assay with AIME metabolic competence data shift (ERTA luciferase; difference in metabolism positive and negative), Deisenroth Lab (AID 2284041);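 also: shift is response with S9 minus without S9 so positive means metabolism raised ER signal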
Chain of Estrogen receptor (Homo sapiens) (P03372 whole entry, looked up): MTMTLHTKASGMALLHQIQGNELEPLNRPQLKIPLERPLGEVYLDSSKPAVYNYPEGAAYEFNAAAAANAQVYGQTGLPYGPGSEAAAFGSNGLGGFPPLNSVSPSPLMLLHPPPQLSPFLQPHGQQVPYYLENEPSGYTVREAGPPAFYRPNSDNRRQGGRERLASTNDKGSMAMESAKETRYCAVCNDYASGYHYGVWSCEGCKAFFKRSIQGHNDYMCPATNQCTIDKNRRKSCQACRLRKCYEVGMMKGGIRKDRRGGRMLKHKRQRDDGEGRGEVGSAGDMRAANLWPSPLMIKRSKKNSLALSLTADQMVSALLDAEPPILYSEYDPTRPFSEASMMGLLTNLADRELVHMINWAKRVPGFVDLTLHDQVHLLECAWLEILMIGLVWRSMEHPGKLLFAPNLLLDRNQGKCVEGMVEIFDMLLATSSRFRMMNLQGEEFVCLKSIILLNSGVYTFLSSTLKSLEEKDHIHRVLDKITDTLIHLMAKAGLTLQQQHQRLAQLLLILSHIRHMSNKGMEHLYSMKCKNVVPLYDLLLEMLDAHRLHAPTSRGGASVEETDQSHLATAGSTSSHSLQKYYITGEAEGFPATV
Method in brief: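 Chemicals (0.002–200 uM, 10 points) pre-incubated 2 h with alginate-encapsulated induced male Sprague Dawley rat liver S9 or S9-free, then medium applied 24 h to VM7Luc4E2 cells; luciferase. Endpoint is per-concentration difference, S9-positive minus negative.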

[3] = CCTE_Shafer_MEA_dev_burst_rate: CCTE's Neural Network Formation Assay for Burst Rate, Shafer Lab (AID 2284042);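 as to AC50: potency for loss of burst rate below DMSO control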
Method in brief: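 Exposure ran continuously over 12 days of network development in rat cortical cultures, with compound refreshed during full media changes on DIV 5 and 9. Single-electrode bursts per recording time, well-mean over active electrodes, trapezoidal AUC across days 5–12, fitted downward relative to DMSO.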

[4] = CCTE_Shafer_MEA_dev_bursting_electrodes_number: CCTE's Neural Network Formation Assay for Number of Bursting Electrodes, Shafer Lab (AID 2284043; active = hit-call score of the fitted dose curve at least 0.9, where 1 is the maximum;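 as to AC50: potency is for loss of bursting electrodes relative to DMSO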)
Method in brief: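 Rat cortical primary neurons, 48-well MEA, 16 electrodes/well; dosing DIV 0–12, re-dosed with full media change DIV 5, 9. Recordings DIV 5/7/9/12, AxIS adaptive spike detector; bursting electrode = ≥1 burst/2 min. AUC across days; loss of signal vs DMSO.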

[5] = CCTE_Shafer_MEA_dev_per_burst_interspike_interval: CCTE's Neural Network Formation Assay for Burst Interspike Interval, Shafer Lab (AID 2284044);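 also: mean spike spacing inside bursts as AUC over recordings on days 5 7 9 12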;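 as to AC50: potency for a decrease of within-burst interspike interval below DMSO level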
Method in brief: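 Neurons from rat cortex plated onto PEI-coated MEA wells with laminin […] at 1.5 x 10^5 cells/well, then treated from day 0. Media and compound fully replaced on DIV 5 and 9. Extracellular spontaneous firing recorded four times; interspike interval per burst summarised as AUC.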

[6] = CCTE_Shafer_MEA_dev_burst_duration_mean: CCTE's Neural Network Formation Assay for Mean Burst Duration, Shafer Lab (AID 2284045);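 as to AC50: curve fitted for loss meaning shorter burst duration than DMSO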
Method in brief: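 Rat cortical cultures, 1.5 x 10^5 cells/well with laminin drop; continuous dosing days 0–12, media plus treatment refreshed DIV 5, 9. AxIS adaptive spike detection; mean single-electrode burst duration, AUC over four recordings, negative direction vs DMSO.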

[7] = CCTE_Shafer_MEA_dev_interburst_interval_mean: CCTE's Neural Network Formation Assay for Mean Interburst Interval, Shafer Lab (AID 2284046);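 also: well-mean interburst interval of bursting electrodes as AUC over four recording days; curve fitted for decrease in interburst interval relative to DMSO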
Method in brief: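 Primary rat cortical neurons on PEI-coated 48-well MEA plates (laminin added with cells at plating) (16 electrodes/well), exposed from plating day 0 with renewal at DIV 5 and 9. Mean inter-burst interval averaged over bursting electrodes, AUC across days 5, 7, 9, 12; DMSO baseline.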

[8] = CCTE_Shafer_MEA_dev_inter_network_spike_interval_mean: CCTE's Neural Network Formation Assay for Mean Inter-network Spike Interval, Shafer Lab (AID 2284047);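 as to AC50: potency for a decrease in mean inter-network spike interval below DMSO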
Method in brief: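 Mean time between consecutive network-spike peaks, recorded extracellularly (adaptive spike detection) on DIV 5, 7, 9 and 12, summarized as trapezoidal AUC. Rat cortical cultures on MEAs dosed continuously days 0–12, re-dosed at feeds; loss-of-signal fit relative to DMSO.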

[9] = CCTE_Shafer_MEA_dev_network_spike_number: CCTE's Neural Network Formation Assay for Number of Network Spikes, Shafer Lab (AID 2284048);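 also: synchronized bursts across electrodes counted on days 5 7 9 12 and integrated as AUC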;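 as to AC50: fit as a loss of signal meaning fewer network spikes than DMSO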
Method in brief: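 Rat cortical primary cultures on 48-well MEA (16 electrodes/well); continuous exposure DIV 0–12, full medium and treatment exchange DIV 5, 9. Readout: network spike count, AxIS adaptive detection, recordings DIV 5/7/9/12 collapsed to AUC; loss-of-signal fit, DMSO baseline.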

[10] = CCTE_Shafer_MEA_dev_network_spike_peak: CCTE's Neural Network Formation Assay for Mean Number of Electrodes in Network Spike, Shafer Lab (AID 2284049);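 as to AC50: fitted for loss of signal meaning fewer electrodes in network spikes than DMSO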
Method in brief: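 Network-spike peak electrode count from recordings on days 5, 7, 9 and 12 was combined as trapezoidal area under the curve. Rat cortical cultures were treated continuously from plating, with compound renewed at each feed (DIV 5, 9); fits versus DMSO.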

[11] = CCTE_Shafer_MEA_dev_spike_duration_mean: CCTE's Neural Network Formation Assay for Mean Spike Duration, Shafer Lab (AID 2284051);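 also: mean network spike duration pooled as area under curve over DIV 5 to 12 recordings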;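 as to AC50: potency for a decrease in mean network spike duration versus DMSO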
Method in brief: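 Spontaneous activity was recorded on days 5, 7, 9 and 12 from rat cortical cultures grown on microelectrode arrays and dosed continuously from day 0, with media and compound renewed after the DIV 5 and 9 recordings. Network-spike duration was collapsed by area under the curve.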

[12] = CCTE_Shafer_MEA_dev_network_spike_duration_std: CCTE's Neural Network Formation Assay for Standard Deviation of Network Spike Duration, Shafer Lab (AID 2284052);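 also: hits are decreases in network spike duration SD versus DMSO vehicle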
Method in brief: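 Network spike duration variability was collapsed across recordings on days 5, 7, 9 and 12 by trapezoidal area-under-curve and fitted downward against DMSO. Cultures were rat cortical neurons on PEI-coated MEA plates, dosed continuously from plating, refed with compound DIV 5/9.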

[13] = CCTE_Shafer_MEA_dev_per_network_spike_spike_percent: CCTE's Neural Network Formation Assay for Percent of Spikes in a Network Spike, Shafer Lab (AID 2284054)
Method in brief: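 Read-out: percent of spikes falling in a 0.05 s window at network-spike peak, from spontaneous MEA recordings on days 5, 7, 9 and 12; trapezoidal AUC; loss of signal versus DMSO. Rat cortical cultures, compound present throughout.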

[14] = CCTE_Shafer_MEA_dev_AB: CCTE's Alamar Blue Assay for Cytotoxicity in the Neural Network Formation Assay, Shafer Lab (AID 2284083; active = hit-call score of the fitted dose curve at least 0.9, where 1 is the maximum;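 also: resazurin reduction fluorescence as viability of cultured neurons; twelve days of exposure from plating with re-dosing on DIV 5 and 9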)
Method in brief: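 Resazurin fluorescence, relative to DMSO, gauges viability after twelve days of exposure that began at plating of rat cortical neurons (1.5 x 10^5 cells/well, 48-well MEA); treatment renewed with full medium exchange on DIV 5 and 9.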

[15] = CCTE_Shafer_MEA_dev_mutual_information_norm: CCTE's Neural Network Formation Assay for Mutual Information Normalization, Shafer Lab (AID 2284091);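 as to AC50: mutual information between electrodes summarised as area under curve across four recording days; potency is for a decrease in mutual information relative to DMSO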
Method in brief: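 Neurons from rat cortex were seeded at 1.5 x 10^5 cells/well onto PEI-coated MEAs in a laminin drop, then exposed to compound from day 0 for twelve days. Network recordings on four days gave mutual information, summarised by AUC relative to DMSO.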

[16] = tested on: DIO2 (gene 1734); assay: CCTE_GLTED_hDIO2: CCTE's human Deiodinase 2 (DIO2) Inhibition Assay, Great Lakes Toxicology and Ecology Division (GLTED) Lab (AID 2284050; active = hit-call score of the fitted dose curve at least 0.9, where 1 is the maximum)
Method in brief: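 Readout: absorbance from Sandell-Kolthoff detection of free iodide released by human DIO2 during a 3 h incubation with chemical. Cell-free format, n=3; activity fitted relative to DMSO negative control.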

[17] = tested on: DIO3 (gene 1735); assay: CCTE_GLTED_hDIO3: CCTE's human Deiodinase 3 (DIO3) Inhibition Assay, Great Lakes Toxicology and Ecology Division (GLTED) Lab (AID 2284055; active = hit-call score of the fitted dose curve at least 0.9, where 1 is the maximum;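 also: potency is for inhibition seen as loss of released iodide signal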)
Method in brief: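 hDIO3 (adenovirus-expressed) + test chemical, 3 h incubation; free iodide quantified by Sandell-Kolthoff reaction, absorbance read-out. DMSO negative control, n=3.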

[18] = CCTE_Shafer_MEA_acute_AB: CCTE's Alamar Blue Assay for Cytotoxicity in the Neural Acute Assay, Shafer Lab (AID 2284069; active = hit-call score of the fitted dose curve at least 0.9, where 1 is the maximum;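 also: active compounds lower the viability signal compared with DMSO wells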)
Method in brief: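 Resazurin reduction (CellTiter Blue, 1:6 in fresh medium) read at ex 544/em 590 nm marks viability loss relative to DMSO. Cells: primary rat cortical neuron networks on microelectrode arrays, treated after baseline recording at 13 or 15 days in vitro.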

[19] = UKN5_HCS_SBAD2_cell_viability: Viability Assessment in the University of Konstanz (UKN) Leist Lab Neurite Outgrowth Assay in human iPSC-derived immature Dorsal Root Ganglia Neurons (UKN5) (AID 2284056)
Method in brief: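 iPSC-derived immature peripheral neurons (SBAD2) seeded on Matrigel with CHIR99021, SU5402 and DAPT, dosed 1 h later for 24 h. Viability from Hoechst H-33342 and calcein-AM live staining, high-content imaging; bidirectional fit versus DMSO.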

[20] = UKN5_HCS_SBAD2_neurite_outgrowth: University of Konstanz (UKN) Leist Lab Neurite Outgrowth Assay in human iPSC-derived immature Dorsal Root Ganglia Neurons (UKN5) (AID 2284070); conditions: actives raise or lower the signal
Method in brief: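 Cryopreserved SBAD2 peripheral neurons were seeded at 100.000 cells/cm2 in N2-S/KSR medium containing CHIR99021, SU5402 and DAPT, then exposed to compounds for 24 h. Neurite area from calcein-AM high-content imaging was fitted bidirectionally against DMSO.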

Measured: AC50

COS(C)(=O)=O
inactive: [1] | [2]

CCN(CC)C(=S)SSC(=S)N(CC)CC
active: [3] 124 nM and 50 nM | [4] 108 nM and 46.3 nM | [5] 157 nM and 39.7 nM | [6] 103 nM and 38.3 nM | [7] 200 nM and 55.2 nM | [8] 225 nM and 91.6 nM | [9] 102 nM and 52.1 nM | [10] 110 nM and 50.8 nM | [11] 106 nM and 47.6 nM | [12] 100 nM and 40.6 nM | [13] 161 nM and 86.3 nM | [14] 146 nM and 58.6 nM | [15] 94.3 nM and 37.8 nM
inactive: [1] | [2]

O=C1CN(N=Cc2ccc([N+](=O)[O-])o2)C(=O)N1
active: [1] 31200 nM
inactive: [2]

C=CCc1cc(S(=O)(=O)c2ccc(O)c(CC=C)c2)ccc1O
inactive: [1] | [2] | [18]
active: [16] 120000 nM | [17] 62500 nM

CCCCOC(=O)c1ccccc1
inactive: [1] | [2]

c1ccc2c(c1)-c1cccc3c1c-2cc1ccccc13
active: [1] 19800 nM | [4] 5070 nM | [10] 6.22 µM | [11] 4480 nM | [15] 1.35 µM
not listed: [16] | [17] | [18] | [19] | [20]
inactive: all other assays above

OCCOCCOCCO
inactive: [1] | [2]

CCOC(N)=O
inactive: [1] | [2]

CC(=O)c1ccccc1
inactive: [1] | [2]

CCc1cccc(CC)c1N
inactive: [2]
active: [1] 160000 nM

CC(C)CC(C)O (centres undefined)
inactive: [1] | [2]

OCc1ccccc1
inactive: [1] | [2]

CC(C)CCCCCCOC(=O)C1CCCCC1C(=O)OCCCCCCC(C)C (centres undefined)
inactive: [2]

CCCc1ccccc1
inactive: [1] | [2] | [18]

NC(=O)NN=Cc1ccc([N+](=O)[O-])o1
inactive: [2]
active: [1] 108000 nM

CCCCCOC(C)=O
inactive: [1] | [2]

C[C@@H](Oc1ccc(CNC(=O)c2cccnc2Oc2ccc3c(c2)OCO3)c(F)c1)C(=O)O
inactive: [1] | [2]

CC(C)c1nnc2ccc(-c3ocnc3-c3cc(F)ccc3F)cn12
inactive: [2]

CCn1nc(C)c2c1C(=O)NCC(c1ccc(O)cc1)=N2
inactive: [2]

CCCCC(CC)C(=O)OCCOCCOCCOC(=O)C(CC)CCCC (centres undefined)
inactive: [2]

COc1cc2c(c(OC)c1OC)-c1ccc(OC)c(=O)cc1[C@@H](NC(C)=O)CC2
active: [1] 19800 nM | [3] 27.6 nM | [4] 27 nM | [5] 6.47 nM | [6] 6.51 nM | [7] 15.9 nM | [8] 26.2 nM | [9] 26 nM | [10] 0.0261 µM | [11] 24.8 nM | [12] 3.22 nM | [13] 3 nM | [14] 23.2 nM | [15] 0.0238 µM
inactive: [2] | [18]

c1ccc2ncccc2c1
inactive: [2]

OCC(CO)(CO)CO
inactive: [1] | [2]

CCc1ccc(O)c(C(C)(C)C)c1
inactive: [1] | [2] | [18]

NNC(=O)c1ccncc1
active: [4] 595 nM | [10] 2.98 µM
not listed: [1] | [2] | [16] | [17] | [18] | [19] | [20]
inactive: all other assays above

CC[C@H](C)C(=O)O[C@H]1C[C@H](O)C=C2C=C[C@H](C)[C@H](CC[C@@H](O)C[C@@H](O)CC(=O)O)[C@H]21
inactive: [3] | [5] | [6] | [7] | [8] | [12] | [18]
active: [9] 143 nM | [10] 3.06 µM | [11] 37 nM | [13] 1880 nM | [14] 2430 nM | [15] 1.97 µM

c1ccc2cc3ccccc3cc2c1
inactive: [3] | [4] | [5] | [6] | [7] | [8] | [9] | [10] | [11] | [12] | [13] | [15]
active: [13] 218 nM

NC(=O)N1c2ccccc2C=Cc2ccccc21
not listed: [1] | [2] | [14] | [16] | [17] | [18]
inactive: all other assays above

COCc1nnc(-c2ccc[n+]([O-])c2)n1-c1c(Cl)c(Cl)cc2[nH]c(=O)c(=O)[nH]c12
inactive: [18]

Nc1ccn([C@@H]2O[C@H](CO)[C@@H](O)[C@@H]2O)c(=O)n1
inactive: [5] | [8] | [19]
active: [3] 120 nM and 1.09 µM | [4] 195 nM and 215 nM | [5] 254 nM | [6] 248 nM and 1.85 µM | [7] 158 nM and 437 nM | [8] 140 nM | [9] 144 nM and 143 nM | [10] 160 nM and 623 nM | [11] 145 nM and 889 nM | [12] 65.6 nM and 636 nM | [13] 179 nM and 84 nM | [20] 1200 nM | [14] 18.5 µM and 1.67 µM | [15] 89.3 nM and 97.6 nM
